# Test results as given in ChEMBL document CHEMBL3988442, “University of Dundee, Small-Polar-MMV Screening Library” (2021).
# Out of some 69,000 compounds screened, about 950 (1.4%) showed an effect of 50% or more. The sample as a whole holds a higher share of strong results than the screen did.
# Tested on: Mycobacterium tuberculosis
# Test: Cornell M. t heat shock assay; further: in the data most compounds retested in dose-response had high values
# Type: functional, organism-based
# Design: dose or concentration left out as unconfirmed
row,Structure (SMILES),Percent Effect
1,O=C(NC1CC1)C1=CC2(CCN(CC3CC3)CC2)c2ccccc21.O=C(O)C(F)(F)F,-12.48%
2,CC(=O)N1CC(=O)N(c2cnn(C)c2)CC12CCN(Cc1cccs1)C2.O=C(O)C(F)(F)F (configuration not stated),-1.108%
3,CN(C)C(C(=O)N1CCSCC1)c1ccccc1F (configuration not stated),7.911%
4,COc1ccc(CN2CCC3(CC2)CCN(CC(=O)N(C)C)C3=O)cc1.O=C(O)C(F)(F)F,1.282%
5,CCNC(=O)c1cn(C(C)(C)C)c2ncccc12,35.45%
6,Cc1ccc(CN2CCC3(CC2)C(c2ccccc2)CC(=O)N3C)o1.O=C(O)C(F)(F)F (configuration not stated),26.84%
7,O=C(O)C(F)(F)F.O=C(O)C(F)(F)F.c1ccc(OC[C@]23COC[C@H]2CN(C2CCOCC2)C3)nc1,-7.98%
8,Cn1cc(C(=O)N2CC[C@@H]3[C@@H]2CCN3Cc2cccc(F)c2)cn1.O=C(O)C(F)(F)F,6.285%
9,CC(=O)N1CCN(c2cncc(C3CCNCC3)n2)CC1.Cl,-8.785%
10,Cc1ccoc1C(=O)N1CCn2nnc(COc3cccnc3)c2C1.O=C(O)C(F)(F)F,-27.69%
11,CC1CN(CC(=O)N2CCCC2)CCN1c1ccc2nncn2n1 (configuration not stated),15.46%
12,COc1ccc2c(c1)CN(Cc1nc3ccsc3c(=O)[nH]1)CC2,63.99%
13,CCn1ccnc1CNCC1CCCN1c1cccnn1 (configuration not stated),2.735%
14,CC(C)Nc1cccc(CC2CCN(C)C2)n1.O=CO (configuration not stated),4.45%
15,NC[C@H]1CC[C@H](C(NC(=O)c2ccccc2)c2ccccn2)CC1 (some centres not stated),15.73%
16,CCc1cnc(N)nc1NCc1ccc(OC)cc1OC,-28.22%
17,CNc1cncc(C2CCCN2Cc2ccccn2)n1 (configuration not stated),-4.503%
18,O=C(O)C(F)(F)F.c1ccc2c(c1)N(CC1CCOC1)CC21CCN(c2cnccn2)CC1 (configuration not stated),16.03%
19,CCN1CCC(CC(=O)NCC(O)c2ccc3ccccc3c2)CC1 (configuration not stated),13.11%
20,Cc1csc([C@@H]2C[C@H]3CN(c4ncc(F)cn4)C[C@H]3O2)n1.O=C(O)C(F)(F)F,25.07%
21,CCC[C@]12CN3C[C@](C)(CN(C1)C3c1[nH]c(=O)[nH]c(=O)c1C)C2=O (some centres not stated),-3.215%
22,Cc1cnc(C(=O)N2C[C@H]3CC[C@@H]2CN(c2cnccn2)C3)cn1,-7.052%

row,Structure (SMILES),Percent Effect
1,Cn1cc(-c2nc(CN3CCc4c(ncn4C4CC4)C3)cs2)cn1,19.08%
2,c1coc(-c2nc(CNCCn3cccn3)cs2)c1,-1.03%
3,Cc1cnn(CC(=O)NCC2CCN(c3cc(Cl)ccc3C)C2)c1 (configuration not stated),0.4801%
4,CCS(=O)(=O)N1CCOC2(CCCN(Cc3ccccn3)C2)C1.O=C(O)C(F)(F)F (configuration not stated),2.925%
5,Cc1cnccc1-c1cnn(CCNC(=O)c2ccncc2)c1C1CC1.Cl,-0.5476%
6,CN(C)Cc1cc(C2CCN(C(=O)C3CCCNC3)CC2)nn1C.Cl (configuration not stated),-6.1%
7,Cc1ccn(-c2ccccc2NCc2cscn2)n1,-34.26%
8,CCNC(=O)NCc1ccccc1NS(=O)(=O)c1ccccc1,35.07%
9,CS(=O)(=O)N1CCC2(CC1)CC(NCC1CC1)c1ccccc12.O=C(O)C(F)(F)F (configuration not stated),1.272%
10,COc1cc(C2CC(=O)c3c(O)cc(O)cc3O2)ccc1O (configuration not stated),5.655%
11,O=C(NCC1CC2(CO1)CN(Cc1cccs1)C2)C1CCC1.O=C(O)C(F)(F)F (configuration not stated),-27.85%
12,Cc1cnn(CCNCc2csc(-c3ccc(F)cc3)n2)c1,22.16%
13,NC(=O)N1CC[C@H](O)[C@@H]1Cc1cccnc1.O=C(O)C(F)(F)F,-3.918%
14,CC1(C)CC(=O)N(CC(=O)Nc2ccon2)c2ccccc21,77.91%
15,CC(C)OCc1ncn2c1CN(Cc1ccc(F)cc1)CCC2.O=C(O)C(F)(F)F,-13.8%
16,Cc1nnc2n1CCN(Cc1csc(-c3cnn(C)c3)n1)C2,-22%
17,Cc1cc(Nc2cnccn2)nc(C2CCCN(CCO)C2)n1 (configuration not stated),103.5%
18,Fc1ccc(CNCCn2cccn2)cc1F,-1.295%
19,O=C(O)C(F)(F)F.O=C(c1cocn1)N1C[C@H]2CCC[C@@]2(COc2ccccn2)C1,21.2%
20,C[C@@H]1CN(Cc2ccoc2)C[C@]12CCN(CC(=O)N(C)C)C2=O.O=C(O)C(F)(F)F,10.48%
21,CC(c1ccc(F)cc1)N1CCN(Cc2nccn2C)CC1 (configuration not stated),-10.33%
22,COc1ccc(OC)c(C2CCN(c3ccc4cc[nH]c4n3)C2)c1 (configuration not stated),103.8%

row,Structure (SMILES),Percent Effect
1,CC(c1ccc(F)c(F)c1)N(C)CCS(=O)(=O)CCC(N)=O (configuration not stated),53.46%
2,NC1(c2nc(-c3ccccc3)cc(=O)[nH]2)CCCC1,-2.897%
3,CC(=O)N1CCc2c(nc(N(C)C)nc2NCc2cccs2)C1,-2.548%
4,N#Cc1cccc(CN2C(=O)C3(CCNCC3)Nc3ccccc32)c1,-29.61%
5,Cc1cc(Nc2ncccn2)nc(C2CCCN(CCO)C2)n1 (configuration not stated),17.06%
6,CN(Cc1ccnc2ccccc12)C1CCS(=O)(=O)C1.O=C(O)CC(O)(CC(=O)O)C(=O)O (configuration not stated),6.818%
7,COCCN(Cc1cc(O)nc2ccccc12)C(=O)NC(C)C,104.4%
8,CC(NC(=O)c1cccc(CN2CCN(C)CC2)c1)c1ccccn1 (configuration not stated),-15.12%
9,Cc1cc(C)n(CC2CCCN2CC(=O)Nc2nncs2)n1 (configuration not stated),-43.1%
10,Cn1ccc(-c2cc(C(=O)N3CCC(O)CC3)c3ccccn23)n1,65.18%
11,COCCN(CCOC)C(=O)c1cn(C(C)(C)C)c2ncccc12,20.52%
12,CC1(c2ccccc2)CCCN(Cc2cncn2C2CCCC2)C1 (configuration not stated),105.4%
13,O=C(CC1CC1)N1CCC2(COCc3cnc(N4CCOCC4)nc32)C1 (configuration not stated),6.453%
14,c1ccc(Cn2ccnc2CNC2CCCOc3ccccc32)cc1 (configuration not stated),104.4%
15,Cc1ccc(N2CCC3(CCN(C(=O)c4ccoc4)CC3)CC2)nn1.O=C(O)C(F)(F)F,-13.67%
16,O=C(CN1C(=O)CCNC1=O)N1CCC(c2ccc(F)cc2)C1 (configuration not stated),18.83%
17,Cc1cc(C2CCCN2Cc2cccc(C(=O)Nc3nccs3)c2)no1 (configuration not stated),-4.082%
18,CCc1cc(NC2CCN(S(C)(=O)=O)CC2)n2nc(C)c(C)c2n1,105.8%
19,CC(C)Oc1ccc(CN2CCC(Cc3nnc(CO)n3C)CC2)cc1,-21.53%
20,O=C(Cc1c[nH]c2ccccc12)N1CCN(C(=O)c2ccoc2)CC1,3.224%
21,CCc1cnc(N2CCC3(CC(=O)N(Cc4csc(C)n4)C3)C2)nc1.O=C(O)C(F)(F)F (configuration not stated),1.546%
22,COc1cccc(CN2CC(O)CN(S(C)(=O)=O)CC2=O)c1OC (configuration not stated),29.18%

row,Structure (SMILES),Percent Effect
1,Cc1cc(N2CCN(Cc3ccnn3C)CC2)cc(C2CCCN2)n1.Cl (configuration not stated),-17.02%
2,O=C(O)C(F)(F)F.c1csc(CN2Cc3nccn3CC(Cn3cncn3)C2)c1 (configuration not stated),-12.15%
3,c1cn(Cc2ccc(N3CCCN(C4CCCC4)CC3)nc2)cn1,1.871%
4,Cn1ccc(NC(=O)CN2C[C@H]3CC[C@@H]2CN(Cc2ccccn2)C3)n1,-21.74%
5,CC(=O)Nc1nc(C(=O)NCc2ccc(N3CCCCCC3)nc2)cs1,8.395%
6,CC(C)(CNC(=O)C(C)(C)c1ccccc1F)C(N)=O,-4.561%
7,CN(C)C(=O)C1(C)CN(Cc2cn(C)c3ccccc23)CCO1 (configuration not stated),54.51%
8,Cc1cnc(Nc2cccc(C3CCCN3C(=O)CO)n2)s1 (configuration not stated),-6.272%
9,CC(C)NC(=O)N1Cc2nccn2CC(COc2cccnc2)C1.O=C(O)C(F)(F)F (configuration not stated),-13.64%
10,COc1cc(F)ccc1C(C(=O)O)N(C)Cc1ccon1 (configuration not stated),98.53%
11,O=C(CN1CCOC(Cn2cccn2)C1)NCc1cccs1 (configuration not stated),-0.5047%
12,CC(C)=CCN1C(=O)[C@H]2CC[C@@H]1CN(Cc1cccnc1N)C2,105.7%
13,c1cncc(COc2ccccc2CNC2CCc3ncnn3C2)c1 (configuration not stated),103.3%
14,CC(C)(C)C(=O)N1CC(=O)N(Cc2ccco2)CC(O)C1 (configuration not stated),52.39%
15,CCCS(=O)(=O)N1C[C@@H](OCc2ccncc2)[C@H]2OCCC[C@H]21.O=C(O)C(F)(F)F,-14.14%
16,CC(=O)Nc1nc(-c2ccccc2)c[nH]1,-15.03%
17,Cc1nc(C(=O)NCc2ccccn2)cc(C2CCCN2)n1 (configuration not stated),45.77%
18,C=C(C)CSc1nnc(CCNC(=O)OC(C)(C)C)o1,54.16%
19,Cc1noc([C@H]2C[C@@H]3CCN(c4nnc(C)s4)C[C@H]3O2)n1.O=C(O)C(F)(F)F,1.861%
20,Cc1cnn(CC2CCCN2CC(=O)Nc2nccs2)c1 (configuration not stated),102.3%
21,CC(C)NC(=O)CC1COC2(CCN(Cc3ccsc3)CC2)C1.O=C(O)C(F)(F)F (configuration not stated),-6.674%
